# PLK1 PBD inh: blocks phosphopeptide binding to human PLK1 polo-box domain; P53350; Plk1 PBD binding of FITC phosphopeptide, fluorescence polarization; Potency, µM, most hits filed as inhibitors; hit rate 2.8% among 360,000; also: series mostly up to about 57 µM; nearly all actives have a fitted effect of over 65% in size
# JMJD2A Tudor inh: JMJD2A Tudor domain (human) inhibition | O75164 | AlphaScreen JMJD2A-Tudor / H3K4me3 peptide binding | Potency, µM (series often up to 114 µM), hits mostly inhibitors | hit rate 4.4% among 390,000; also: nearly all actives have a fitted effect of over 50% in size
# HP1b chromo inh: HP1-beta chromodomain-methylated histone interaction inhibition. AlphaScreen HP1-beta / biotin-H3K9me3 peptide binding. Potency, µM (series often up to 114 µM), most hits filed as inhibitors. hit rate 0.56% among 390,000. AID 540317; also: nearly all actives have a fitted effect of over 70% in size
# Target sequence (P83916 whole entry, looked up): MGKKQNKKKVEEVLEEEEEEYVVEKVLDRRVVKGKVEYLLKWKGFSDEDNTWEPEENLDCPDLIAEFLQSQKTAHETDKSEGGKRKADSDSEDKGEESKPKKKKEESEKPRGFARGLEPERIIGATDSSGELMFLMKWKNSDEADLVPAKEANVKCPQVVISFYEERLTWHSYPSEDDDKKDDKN
#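 Compound inhibition of the preformed complex between 50 nM HP1-beta and 50 nM biotinylated H3K9me3 peptide was read by AlphaScreen. Buffer was PBS pH 7.4 with 0.01% Tween-20. Incubations ran 30 min at room temperature, with 10 ug/mL donor/acceptor beads.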
# Sfp PPTase inh: blocks B. subtilis Sfp PPTase activity; hit rate 3.5% among 310,000; Potency, µM, most hits filed as inhibitors; Biochemical Sfp PPTase activity, qHTS;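 also: the enzyme is Sfp with the accession as filed and its product quenches rhodamine fluorescence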
#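 With Hepes-Na pH 7.6 buffer containing 10 mM MgCl2, Sfp (15 nM) modified BHQ-2-YbbR (12.5 uM) using rhodamine-CoA (5 uM). Two reads 30 minutes apart at 525/598 nm yielded each well's rate.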
# G9a inh: G9a (human) methyltransferase inhibition. Q96KQ7. G9a H3K9 monomethylation, AlphaScreen, 2 h. Potency, µM (series often up to 102 µM), usual class: inhibitors. hit rate 8.8% among 350,000. AID 504332; also: nearly all actives have a fitted effect of over 75% in size
# Target sequence (Q96KQ7 913-1193 limits assumed): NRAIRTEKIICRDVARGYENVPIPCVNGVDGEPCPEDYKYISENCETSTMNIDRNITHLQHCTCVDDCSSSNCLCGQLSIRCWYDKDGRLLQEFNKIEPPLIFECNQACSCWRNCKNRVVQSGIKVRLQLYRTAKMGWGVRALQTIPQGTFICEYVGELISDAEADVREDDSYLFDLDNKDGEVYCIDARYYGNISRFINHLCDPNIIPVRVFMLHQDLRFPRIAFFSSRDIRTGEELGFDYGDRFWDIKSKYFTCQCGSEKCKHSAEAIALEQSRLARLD
#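 Compounds were preincubated with 20 nM G9a for 15 min, after which biotinylated H3K9 peptide (500 nM) and SAM (20 uM) started a 2 h room-temperature reaction. Monomethylated product was quantified by antibody-based AlphaScreen chemiluminescence.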
# BAZ2B block: blocks human BAZ2B; AlphaScreen BAZ2B-H3K14Ac peptide displacement; Potency, µM (doses to about 114 µM), usual class: inhibitors; hit rate 4.4% among 360,000; also: nearly all actives have a fitted effect of over 60% in size
#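 AlphaScreen luminescence quantifies BAZ2B engagement of H3K14Ac peptide; the protein and biotinylated peptide are both at 50 nM final, buffer PBS pH 7.4 with 0.01% Tween-20, all steps at room temperature.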
# Numbers stand for hits; – = inactive; ? = inconclusive; · = not tested or not shown; [ ] = dose if it differs, or a comment. Only some compounds are listed: those with a hit (about 12% of all), similar ones and a draw of the others. Calls follow the shape of the dose curve; as a rule, active = well fitted curve in the direction sought with a large enough effect; inconclusive = small, poorly fitted or top-dose-only effect, or another doubt; inactive = no such curve, though single readings can be large; an effect the other way counts as inactive or inconclusive.
SMILES,PLK1 PBD inh,JMJD2A Tudor inh,HP1b chromo inh,Sfp PPTase inh,G9a inh,BAZ2B block
CCOC(=O)c1ccc(/C=C2/C=C(c3ccccc3)N(c3ccc(Cl)c(C(=O)O)c3)C2=O)cc1,–,?,–,?,11µM,50µM
CCc1cc(-c2n[nH]c(CCC(=O)O)c2-c2nc3ccccc3n2C)c(O)cc1O,–,–,–,–,7.1µM,–
CNC(=S)N/N=C/c1ccc(-c2ccc(Cl)c([N+](=O)[O-])c2)o1,–,–,–,–,·,79µM
CC1(C)CC(=O)C2=C(C1)N1C(=C(C#N)C2c2ccc(Cl)cc2)N=C(N)c2ccccc21 (centres undefined),–,?,–,–,?,50µM
CCOc1ccc(CC(=O)NNC(=O)/C=C/C(=O)O)cc1,–,–,–,?,31.6µM,–
COc1ccc2cc(Br)ccc2c1CC(=O)N(C)C,–,–,–,–,?,–
CN(C(=O)COC(=O)c1ccccc1Nc1ccccc1)c1c(N)n(Cc2ccccc2)c(=O)[nH]c1=O,–,–,–,·,14.1µM,–
CCCC(NC(=O)Cc1c(C)c2cc3c(C)c(C)oc3c(C)c2oc1=O)C(=O)N[C@@H](Cc1ccccc1)C(=O)O (some centres undefined),?,56µM,?,–,–[12.7 µM],50µM
COC(=O)C(C)N1C(=O)S/C(=C\c2cc(C)n(-c3ccccn3)c2C)C1=O (centres undefined),–,?,–,–,56µM,?
O=[N+]([O-])c1ccc(-c2csc(NN=C3CCCC3)n2)cc1,–,–,–,–,50.1µM,–
COCCn1c(C)cc(C(=O)COC(=O)c2c(C)nn(Cc3ccccc3)c2C)c1C,–,?,?,–,79µM,?
Cc1ccc(S(=O)(=O)NNC(=S)Nc2ccc(Cl)cc2)cc1,–,–,–,–,–,–
Cc1c(C(=O)NCCc2ccc(Cl)cc2)sc2nc3n(c(=O)c12)CCCC3,·,–,–,·,?,40µM
O=C1C(=C2CCCCC2)SC(=S)N1Cc1ccco1,21µM,56µM,–,40µM,35µM,?
CCc1cccc(C)c1NC(=O)C(CC)n1nc(C)c2c(C)n(-c3ccccc3)nc2c1=O (centres undefined),·,–,–,·,–,–
C1CCC(C(C[C@@H]2CCCCN2)C2CCCCC2)CC1,·,·,·,–,–[21.5 µM],·
O=C(NC1CCCCC1)C1CCN(c2nccs2)CC1,?,79.4µM,–,–,–,–
Cn1c(SCC(=O)NC2CC2)nnc1-c1ccccc1,–,–,–,–,–,–
CC1c2cccn2CCN1S(=O)(=O)c1ccccc1 (centres undefined),–,–,–,·,–[2.33 µM],?
COc1ccc(N2CCN(c3oc(-c4ccccc4OC)nc3C#N)CC2)cc1,–,13µM,?,–,2.5µM,8.9µM
O=C(CCNC(=O)c1ccccc1Cl)Nc1ccc(S(=O)(=O)N2CCOCC2)cc1,–,·,·,·,·,·
CCOc1cc(CNCCSc2nnnn2C)cc(Br)c1OCc1ccc(F)cc1,–,–,–,?,–,–
CCN(CC)C(=O)CSc1nnc(-c2ccccn2)n1-c1ccccc1OC,–,?,–,–,–,89µM
CCOc1ccc(NCc2cccn2-c2nnc(N3CCC(C(=O)NCc4ccccc4Cl)CC3)s2)cc1,·,–,–,·,?,–
CSc1ccc(CCNC(=O)Cn2ncc3c(=O)oc4ccccc4c32)cc1,·,–,–,·,–,–
SMILES,PLK1 PBD inh,JMJD2A Tudor inh,HP1b chromo inh,Sfp PPTase inh,G9a inh,BAZ2B block
C=CCOc1ccc(C(c2c(C(=O)O)[nH]c3ccccc23)c2c(C(=O)O)[nH]c3ccccc23)cc1,8.44µM,79.4µM,70.8µM,–,35.5µM,50.1µM
CCOc1ccc(C(c2c(O)cc(C)n(CCOC)c2=O)N2CCN(c3ccc(F)cc3)CC2)cc1 (centres undefined),·,–,–,·,18µM,–
O=c1c(=O)n(Cc2ccc(Cl)cc2)ccn1Cc1ccc(F)cc1,·,–,–,·,–,–
O=C(CS(=O)(=O)c1ccccc1)Nc1nnc(C(F)(F)F)s1,–,–,–,–,?,–
Cc1ccc2cc(CN(Cc3ccc(F)cc3)Cc3nnnn3C3CCCC3)c(=O)[nH]c2c1,–,–,–,22µM,14µM,–
CCCCCCCC#Cc1ccccc1/C=N/S(=O)C(C)(C)C (centres undefined),·,·,·,–,·,·
COc1ccc(N/N=C(/N=Nc2nc(C)cc(=O)[nH]2)c2ccccc2)cc1,–,?,16µM,–,?,7.1µM
CC1CCC(NCCNC(=O)c2ccco2)CC1 (centres undefined),–,20µM,–,–,35µM,–
Cc1ccc(C2CC(=O)Oc3ccc(O)cc32)cc1 (centres undefined),·,·,·,?,11.2µM,·
CCOC(=O)c1c(-c2ccccc2)oc2ccc(OCc3ccccc3Br)cc12,·,–,–,·,–,–
Cc1ccc(OCC(=O)NCC(=O)OCc2cc(=O)n3nc(C)sc3n2)cc1,·,–,–,·,–,–

# Assay outcomes deposited in PubChem BioAssay by National Center for Advancing Translational Sciences (NCATS).
